Test results: the supplement of paper PMC10849652
Of roughly 8,800 targets only a part is listed; those with a hit were picked by preference. About 0.5% of all pairs of compound and target were hits.

Tests used:
Test in all cases: log2 fold change, soluble protein after heating vs DMSO (PISA); higher = thermal stabilisation; K562 lysate, 10 uM; active = over 0.2 and 3.5 SD of the protein, either way, in both replicates (recomputed)
[1] = compound: C1=CC=C(C=C1)[C@H](COC2=CC3=C(C=C2)NC(=O)N3)NC(=O)C4=CC=CN(C4=O)CC5=CC(=C(C=C5)F)F
Summary of the method: (§1)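 Log-two fold change in thermal stability relative to solvent controls is reported from duplicates. For each sample, crude K562 extract from dounce-homogenised pellets in PBS pH 7.4 with 1 mM MgCl2, at 1 mg/mL protein, was treated with 10 μM compound for 30 min. Aliquots heated for 3 min across 48°C-58°C were pooled, brought to 0.5% NP-40 at 4°C and cleared at 21,000xg for 90 min. The supernatant was quantified by TMTpro 16plex LC-MS/MS with channel sums equalised.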

[2] = compound: CC1=C(SC2=C1C(=N[C@H](C3=NN=C(N32)C)CC(=O)N)C4=CC=C(C=C4)Cl)C
Summary of the method: as §1

[3] = compound: CC1=C2C(=CC=C1)N=C(N(C2=O)C3=CC=CC=C3C)CN4C=NC5=C(N=CN=C54)N
Summary of the method: as §1

[4] = compound: Cc1sc2c(c1C)C(c1ccc(Cl)cc1)=N[C@@H](CC(=O)OC(C)(C)C)c1nnc(C)n1-2
Summary of the method: as §1

[5] = compound: c1ccc([C@@H]2C[C@H]2NC2CCNCC2)cc1
Summary of the method: as §1

Measured: log2 fold change

RAD50 isoform 2 (UniProt Q92878)
Chain of UniProt Q92878 (Q92878 whole entry, looked up): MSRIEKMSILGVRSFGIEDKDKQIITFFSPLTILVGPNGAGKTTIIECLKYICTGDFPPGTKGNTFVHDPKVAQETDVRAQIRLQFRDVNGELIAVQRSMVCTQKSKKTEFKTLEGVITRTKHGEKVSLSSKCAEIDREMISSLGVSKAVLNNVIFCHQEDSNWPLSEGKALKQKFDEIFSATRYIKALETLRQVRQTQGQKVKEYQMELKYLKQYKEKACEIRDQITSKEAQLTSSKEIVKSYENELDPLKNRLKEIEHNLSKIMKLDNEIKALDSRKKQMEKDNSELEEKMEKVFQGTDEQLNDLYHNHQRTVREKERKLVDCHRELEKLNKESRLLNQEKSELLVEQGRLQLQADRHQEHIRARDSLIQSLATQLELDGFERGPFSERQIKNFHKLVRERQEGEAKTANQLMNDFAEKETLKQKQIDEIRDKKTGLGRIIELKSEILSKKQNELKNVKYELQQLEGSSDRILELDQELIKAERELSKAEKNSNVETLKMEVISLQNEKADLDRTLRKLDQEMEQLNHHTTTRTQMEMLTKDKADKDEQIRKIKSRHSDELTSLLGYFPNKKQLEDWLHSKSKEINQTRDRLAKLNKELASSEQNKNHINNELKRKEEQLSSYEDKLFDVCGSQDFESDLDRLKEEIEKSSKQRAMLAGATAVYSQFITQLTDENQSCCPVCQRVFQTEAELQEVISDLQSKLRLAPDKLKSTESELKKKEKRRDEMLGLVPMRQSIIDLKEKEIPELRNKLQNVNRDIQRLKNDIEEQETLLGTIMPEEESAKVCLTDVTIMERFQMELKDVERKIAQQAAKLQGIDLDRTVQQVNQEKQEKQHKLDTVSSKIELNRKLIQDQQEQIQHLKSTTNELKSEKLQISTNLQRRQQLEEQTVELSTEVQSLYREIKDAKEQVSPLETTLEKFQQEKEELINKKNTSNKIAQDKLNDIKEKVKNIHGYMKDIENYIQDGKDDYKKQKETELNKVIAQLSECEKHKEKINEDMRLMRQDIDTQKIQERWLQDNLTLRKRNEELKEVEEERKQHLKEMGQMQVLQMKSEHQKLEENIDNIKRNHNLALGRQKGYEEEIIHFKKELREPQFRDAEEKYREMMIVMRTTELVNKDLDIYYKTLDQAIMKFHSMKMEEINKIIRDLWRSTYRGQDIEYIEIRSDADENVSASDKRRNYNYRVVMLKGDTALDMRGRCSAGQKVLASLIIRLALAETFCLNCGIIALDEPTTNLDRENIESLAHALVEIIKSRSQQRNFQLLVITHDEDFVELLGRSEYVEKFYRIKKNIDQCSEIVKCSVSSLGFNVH
inactive: [1] -0.002 | [2] -0.031 | [3] 0.004 | [4] 0.008 | [5] 0.009

RBM4 (UniProt Q9BWF3)
Chain of UniProt Q9BWF3 (Q9BWF3 whole entry, looked up): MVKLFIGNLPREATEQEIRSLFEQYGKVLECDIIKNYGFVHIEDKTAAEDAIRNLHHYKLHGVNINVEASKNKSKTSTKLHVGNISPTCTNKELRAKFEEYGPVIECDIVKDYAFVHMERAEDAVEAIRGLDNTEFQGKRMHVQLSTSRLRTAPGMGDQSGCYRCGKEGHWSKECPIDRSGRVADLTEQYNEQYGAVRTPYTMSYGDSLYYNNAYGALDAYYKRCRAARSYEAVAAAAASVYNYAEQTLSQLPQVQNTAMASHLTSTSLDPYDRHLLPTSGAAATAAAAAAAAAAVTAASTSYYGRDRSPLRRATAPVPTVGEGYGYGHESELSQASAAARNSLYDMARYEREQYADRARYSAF
inactive: [1] 0 | [2] 0.016 | [3] 0.022 | [4] 0.03 | [5] -0.007

RFC2 (UniProt P35250)
inactive: [1] -0.009 | [2] 0.006 | [3] -0.008 | [4] 0.043 | [5] -0.033

RTTN (UniProt Q86VV8)
inactive: [1] 0.089 | [2] -0.033 | [3] -0.289 | [4] 0.046 | [5] 0.024

REXO4 (UniProt Q9GZR2)
inactive: [1] 0.009 | [2] -0.003 | [3] 0.029 | [4] 0.051 | [5] 0.138

SAP30 (UniProt O75446)
inactive: [1] 0.029 | [2] -0.029 | [3] 0.009 | [4] 0.014 | [5] -0.026

RNPS1 (UniProt Q15287)
inactive: [1] 0.014 | [2] -0.003 | [3] 0.06 | [4] 0.036 | [5] 0.016

RPS26P11 (UniProt Q5JNZ5)
active: [5] -0.31
inactive: [1] -0.001 | [2] 0.031 | [3] 0.05 | [4] -0.033

RBM42 (UniProt Q9BTD8)
inactive: [1] -0.014 | [2] -0.003 | [3] 0.107 | [4] 0.103 | [5] -0.006

SEC16A isoform 5 (UniProt O15027)
inactive: [1] -0.013 | [2] -0.005 | [3] 0.067 | [4] 0.036 | [5] 0.011

RNF40 (UniProt O75150)
inactive: [1] 0 | [2] -0.02 | [3] 0.007 | [4] -0.003 | [5] 0.041

RPL27 (UniProt P61353)
inactive: [1] 0.034 | [2] 0.031 | [3] 0.003 | [4] 0.008 | [5] 0.101

RNASEL (UniProt Q05823)
inactive: [1] 0.047 | [2] -0.041 | [3] 0.068 | [4] -0.004 | [5] 0.046

RTN4IP1 (UniProt Q8WWV3)
inactive: [1] 0.028 | [2] -0.005 | [3] 0.027 | [4] -0.119 | [5] 0.076

RIPK1 (UniProt Q13546)
inactive: [1] -0.019 | [2] -0.015 | [3] -0.009 | [4] -0.04 | [5] -0.021

REEP5 (UniProt Q00765)
inactive: [1] 0.007 | [2] 0.009 | [3] 0.028 | [4] 0.022 | [5] -0.092

SCO1 (UniProt O75880)
inactive: [1] -0.021 | [2] 0.017 | [3] 0 | [4] 0.136 | [5] -0.027

RPL31 (UniProt P62899)
inactive: [1] 0.016 | [2] 0.013 | [3] -0.027 | [4] 0.041 | [5] -0.022

RAPGEF4 (UniProt Q8WZA2)
inactive: [1] 0 | [2] 0.092 | [3] 0.06 | [4] -0.274 | [5] -0.558

RAB8B (UniProt Q92930)
inactive: [1] -0.067 | [2] 0.013 | [3] -0.041 | [4] -0.012 | [5] 0.146

RBMX (UniProt P38159)
inactive: [1] 0.089 | [2] -0.01 | [3] -0.004 | [4] -0.015 | [5] -0.072

RAB3IL1 (UniProt Q8TBN0)
inactive: [1] 0.047 | [2] 0.008 | [3] 0.02 | [4] 0.007 | [5] 0.039

RAB27A (UniProt P51159)
inactive: [1] 0.052 | [2] 0.028 | [3] -0.007 | [4] -0.013 | [5] 0.181

SAMD4A (UniProt Q9UPU9)
inactive: [1] 0.114 | [2] 0.086 | [3] -0.01 | [4] -0.079 | [5] -0.03

RAB1B (UniProt Q9H0U4)
inactive: [1] -0.015 | [2] 0.021 | [3] 0.056 | [4] 0.013 | [5] -0.17

RPN2 (UniProt P04844)
Chain of UniProt P04844 (P04844 whole entry, looked up): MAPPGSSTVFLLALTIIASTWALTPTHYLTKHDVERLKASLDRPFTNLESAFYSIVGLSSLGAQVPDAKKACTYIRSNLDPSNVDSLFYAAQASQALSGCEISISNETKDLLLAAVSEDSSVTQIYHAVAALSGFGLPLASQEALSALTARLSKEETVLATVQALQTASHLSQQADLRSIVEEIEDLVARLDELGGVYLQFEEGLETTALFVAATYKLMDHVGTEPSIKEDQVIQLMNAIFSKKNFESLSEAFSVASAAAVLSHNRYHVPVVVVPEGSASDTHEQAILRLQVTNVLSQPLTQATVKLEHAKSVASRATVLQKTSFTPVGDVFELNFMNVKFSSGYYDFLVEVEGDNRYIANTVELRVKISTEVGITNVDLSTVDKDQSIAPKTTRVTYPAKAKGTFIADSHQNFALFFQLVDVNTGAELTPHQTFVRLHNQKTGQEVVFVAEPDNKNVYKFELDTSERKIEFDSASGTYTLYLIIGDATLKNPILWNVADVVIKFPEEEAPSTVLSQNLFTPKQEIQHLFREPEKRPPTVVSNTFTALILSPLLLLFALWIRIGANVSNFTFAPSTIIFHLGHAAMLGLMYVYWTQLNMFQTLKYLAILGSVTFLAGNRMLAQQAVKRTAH
inactive: [1] -0.001 | [2] -0.01 | [3] 0.01 | [4] -0.008 | [5] -0.009

RBSN (UniProt Q9H1K0)
inactive: [1] 0.031 | [2] 0.076 | [3] 0.087 | [4] 0.117 | [5] -0.019

SEC62 (UniProt Q99442)
inactive: [1] 0.059 | [2] -0.017 | [3] 0.015 | [4] 0.043 | [5] -0.023

RANBP2 (UniProt P49792)
inactive: [1] -0.019 | [2] -0.009 | [3] 0.002 | [4] 0.003 | [5] 0.02

RHAG (UniProt Q02094)
inactive: [1] 0.033 | [2] -0.076 | [3] 0.145 | [4] -0.066 | [5] -0.143

RDX (UniProt P35241)
inactive: [1] -0.029 | [2] -0.036 | [3] 0.003 | [4] 0.025 | [5] 0.148

RNF123 (UniProt Q5XPI4)
inactive: [1] -0.019 | [2] -0.024 | [3] 0.019 | [4] 0.005 | [5] 0.047

RAP1GAP isoform 4 (UniProt P47736)
inactive: [1] 0.019 | [2] -0.012 | [3] -0.019 | [4] -0.009 | [5] 0.007

ROCK1 (UniProt Q13464)
Chain of UniProt Q13464 (Q13464 whole entry, looked up): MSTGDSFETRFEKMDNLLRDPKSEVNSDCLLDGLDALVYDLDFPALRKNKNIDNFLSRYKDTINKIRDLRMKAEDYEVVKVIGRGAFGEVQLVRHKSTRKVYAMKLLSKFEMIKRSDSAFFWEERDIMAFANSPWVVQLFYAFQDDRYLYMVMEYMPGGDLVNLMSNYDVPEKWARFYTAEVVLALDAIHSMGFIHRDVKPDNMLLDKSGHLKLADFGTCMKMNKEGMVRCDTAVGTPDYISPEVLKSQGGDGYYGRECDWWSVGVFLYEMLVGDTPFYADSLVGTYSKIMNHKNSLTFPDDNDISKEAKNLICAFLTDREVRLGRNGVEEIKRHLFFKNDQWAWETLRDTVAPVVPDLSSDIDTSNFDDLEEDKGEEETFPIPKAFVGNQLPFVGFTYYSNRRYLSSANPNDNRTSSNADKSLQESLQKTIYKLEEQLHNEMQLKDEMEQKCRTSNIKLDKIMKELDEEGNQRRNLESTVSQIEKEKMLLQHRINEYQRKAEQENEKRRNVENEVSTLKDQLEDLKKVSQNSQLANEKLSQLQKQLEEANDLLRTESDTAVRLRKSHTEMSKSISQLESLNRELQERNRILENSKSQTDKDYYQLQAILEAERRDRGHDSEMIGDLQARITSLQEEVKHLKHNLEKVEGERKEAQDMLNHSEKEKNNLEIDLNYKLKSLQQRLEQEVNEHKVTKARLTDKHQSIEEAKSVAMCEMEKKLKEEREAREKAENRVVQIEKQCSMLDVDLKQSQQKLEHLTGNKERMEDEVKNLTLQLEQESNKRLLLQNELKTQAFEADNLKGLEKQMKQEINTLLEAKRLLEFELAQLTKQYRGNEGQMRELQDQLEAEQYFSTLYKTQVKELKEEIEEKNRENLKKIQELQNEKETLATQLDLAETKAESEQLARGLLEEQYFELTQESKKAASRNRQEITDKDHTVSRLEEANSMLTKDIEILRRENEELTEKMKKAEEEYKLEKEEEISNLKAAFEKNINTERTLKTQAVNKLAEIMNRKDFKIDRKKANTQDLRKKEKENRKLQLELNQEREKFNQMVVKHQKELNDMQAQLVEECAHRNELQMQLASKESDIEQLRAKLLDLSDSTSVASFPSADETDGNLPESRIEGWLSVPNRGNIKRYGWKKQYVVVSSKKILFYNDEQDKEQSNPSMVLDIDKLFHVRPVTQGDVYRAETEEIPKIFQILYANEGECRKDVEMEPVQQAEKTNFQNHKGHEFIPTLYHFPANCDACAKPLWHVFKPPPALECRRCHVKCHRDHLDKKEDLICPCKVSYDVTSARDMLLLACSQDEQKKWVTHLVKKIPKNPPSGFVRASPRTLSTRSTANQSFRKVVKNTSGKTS
inactive: [1] 0.019 | [2] 0.027 | [3] 0.023 | [4] -0.016 | [5] -0.008

RALGAPB (UniProt Q86X10)
inactive: [1] 0.029 | [2] 0.023 | [3] 0.085 | [4] -0.026 | [5] 0.006

RBM23 isoform 2 (UniProt Q86U06)
inactive: [1] -0.118 | [2] -0.084 | [3] 0.06 | [4] 0.011 | [5] -0.002

SCO2 (UniProt O43819)
inactive: [1] 0.026 | [2] 0.002 | [3] 0.037 | [4] 0.011 | [5] -0.074

RABEPK (UniProt Q7Z6M1)
Chain of UniProt Q7Z6M1 (Q7Z6M1 whole entry, looked up): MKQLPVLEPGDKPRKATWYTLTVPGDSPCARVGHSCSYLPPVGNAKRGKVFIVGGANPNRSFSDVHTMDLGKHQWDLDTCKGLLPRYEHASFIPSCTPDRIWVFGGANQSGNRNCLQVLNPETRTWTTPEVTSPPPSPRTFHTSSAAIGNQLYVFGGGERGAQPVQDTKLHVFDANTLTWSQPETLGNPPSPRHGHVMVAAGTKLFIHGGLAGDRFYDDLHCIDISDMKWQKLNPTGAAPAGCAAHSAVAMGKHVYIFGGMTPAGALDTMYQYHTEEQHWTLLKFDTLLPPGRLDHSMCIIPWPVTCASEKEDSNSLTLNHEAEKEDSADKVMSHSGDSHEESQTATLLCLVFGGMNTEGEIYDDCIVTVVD
inactive: [1] -0.032 | [2] 0.054 | [3] 0.026 | [4] 0.017 | [5] -0.071

SESN2 (UniProt P58004)
inactive: [1] -0.074 | [2] 0.01 | [3] -0.025 | [4] -0.004 | [5] -0.01

S100A11 (UniProt P31949)
inactive: [1] 0.029 | [2] -0.075 | [3] -0.002 | [4] -0.029 | [5] -0.005

RPS9 (UniProt P46781)
inactive: [1] 0.003 | [2] 0.038 | [3] -0.007 | [4] 0.1 | [5] 0.124

SBF1 isoform 4 (UniProt O95248)
inactive: [1] -0.08 | [2] 0.001 | [3] -0.094 | [4] 0.092 | [5] 0.072

RIOK1 (UniProt Q9BRS2)
inactive: [1] -0.026 | [2] -0.031 | [3] -0.003 | [4] -0.006 | [5] -0.015

RBM8A (UniProt Q9Y5S9)
inactive: [1] 0.066 | [2] 0.01 | [3] -0.061 | [4] 0.084 | [5] 0.171

RABGGTB (UniProt P53611)
Chain of UniProt P53611 (P53611 whole entry, looked up): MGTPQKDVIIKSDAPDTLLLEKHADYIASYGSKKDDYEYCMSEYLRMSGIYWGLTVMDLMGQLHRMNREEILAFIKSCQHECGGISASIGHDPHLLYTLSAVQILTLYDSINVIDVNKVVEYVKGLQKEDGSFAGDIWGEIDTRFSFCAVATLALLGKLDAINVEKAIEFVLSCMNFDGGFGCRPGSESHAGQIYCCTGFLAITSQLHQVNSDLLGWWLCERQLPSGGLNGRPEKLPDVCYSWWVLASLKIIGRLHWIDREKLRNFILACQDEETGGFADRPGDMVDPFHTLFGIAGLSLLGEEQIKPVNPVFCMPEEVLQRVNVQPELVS
inactive: [1] -0.102 | [2] -0.01 | [3] 0.005 | [4] -0.048 | [5] -0.017

RFC3 (UniProt P40938)
inactive: [1] -0.032 | [2] 0.003 | [3] 0.026 | [4] 0.055 | [5] 0.024

RCC1 isoform 2 (UniProt P18754)
Chain of UniProt P18754 (P18754 whole entry, looked up): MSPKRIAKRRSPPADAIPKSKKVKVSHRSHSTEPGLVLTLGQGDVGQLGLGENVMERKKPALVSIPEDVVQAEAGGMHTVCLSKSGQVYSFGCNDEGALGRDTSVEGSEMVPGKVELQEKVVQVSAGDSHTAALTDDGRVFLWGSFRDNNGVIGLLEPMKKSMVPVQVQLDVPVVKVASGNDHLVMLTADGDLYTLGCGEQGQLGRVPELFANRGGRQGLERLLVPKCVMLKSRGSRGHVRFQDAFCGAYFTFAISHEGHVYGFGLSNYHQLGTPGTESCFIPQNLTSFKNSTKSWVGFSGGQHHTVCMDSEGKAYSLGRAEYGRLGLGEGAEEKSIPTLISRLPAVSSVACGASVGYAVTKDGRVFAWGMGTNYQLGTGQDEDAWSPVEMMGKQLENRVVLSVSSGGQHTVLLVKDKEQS
inactive: [1] 0.023 | [2] 0.026 | [3] -0.013 | [4] 0.045 | [5] 0.014

QTRT2 isoform 4 (UniProt Q9H974)
inactive: [1] -0.004 | [2] 0.014 | [3] -0.03 | [4] -0.019 | [5] -0.157

RRAGA (UniProt Q7L523)
inactive: [1] 0.024 | [2] -0.039 | [3] 0.01 | [4] -0.045 | [5] -0.036

SCAF1 (UniProt Q9H7N4)
inactive: [1] 0.112 | [3] 0.002 | [4] -0.007 | [5] 0.019
active: [2] -0.492

RFC4 (UniProt P35249)
inactive: [1] -0.026 | [2] -0.059 | [3] 0.006 | [4] 0.028 | [5] 0.01

RNF181 (UniProt Q9P0P0)
Chain of UniProt Q9P0P0 (Q9P0P0 whole entry, looked up): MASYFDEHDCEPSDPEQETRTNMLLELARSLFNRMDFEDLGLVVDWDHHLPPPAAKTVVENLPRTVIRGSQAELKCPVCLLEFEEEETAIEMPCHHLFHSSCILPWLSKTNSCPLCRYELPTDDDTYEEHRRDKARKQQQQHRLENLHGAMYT
inactive: [1] 0.03 | [2] -0.145 | [3] -0.031 | [4] 0.022 | [5] 0.066

R3HCC1 (UniProt Q9Y3T6)
inactive: [1] 0.014 | [2] 0.015 | [3] 0.006 | [4] -0.014 | [5] -0.047
